From PubChem BioAssay (Tox21)
Results filed as inconclusive are left out. The source made the active and inactive calls. Unless noted, the call rests on the fitted dose curve; in most records, active means well fitted curve in the direction sought with a large enough effect in the repeat runs; inconclusive means weak or mixed curves; inactive means no such curve, though single readings can be large; an effect the other way counts as inactive or inconclusive.

Key:
[1] = qHTS RealTime-Glo MT Cell Viability Assay in HEK293 cells - 0 hour (AID 1224880); further: top concentration of the series differs between compounds; nearly all actives have a fitted effect of over 45% in size
Summary of the method: (§1)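 Tox21 screen in HEK293 using RealTime-Glo MT chemistry, with cells and reagent co-dispensed. Luminescence proportional to viable cell number was captured at intervals during 40 h compound exposure at 37 C.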

[2] = A CellTox Green Cytotoxicity Assay to monitor cytotoxicity in HEK293 cells - 32 hour (AID 1224881); further: nearly all actives have a fitted effect of over 40% in size
Summary of the method: (§2)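 Seeding of HEK293 cells together with cytotoxicity dye preceded a 5 h incubation at 37 C/5% CO2. Test compounds in DMSO were then added and fluorescence monitored across 40 h.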

[3] = A CellTox Green Cytotoxicity Assay to monitor cytotoxicity in HepG2 cells - 0 hour (AID 1224882); further: nearly all actives have a fitted effect of over 35% in size
Summary of the method: (§3)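 Nonlytic assay: viable cells exclude the dye, so fluorescence scales with cell death. HepG2 at 600 cells/well, compounds added after 5 h, signal read across 40 h.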

[4] = A CellTox Green Cytotoxicity Assay to monitor cytotoxicity in HepG2 cells - 32 hour (AID 1224883); further: nearly all actives have a fitted effect of over 50% in size
Summary of the method: as §3

[5] = A CellTox Green Cytotoxicity Assay to monitor cytotoxicity in HEK293 cells - 8 hour (AID 1224884); further: nearly all actives have a fitted effect of over 35% in size
Summary of the method: as §2

[6] = qHTS RealTime-Glo MT Cell Viability Assay in HepG2 cells - 16 hour (AID 1224885); further: nearly all actives have a fitted effect of over 50% in size
Summary of the method: (§4)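 Tox21 10K library screened in qHTS format on HepG2 cells carrying RealTime-Glo reagents. Compounds were added after a 5 h preincubation, and the luminescent signal from continuous culture was measured repeatedly during 40 h treatment.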

[7] = qHTS RealTime-Glo MT Cell Viability Assay in HEK293 cells - 24 hour (AID 1224886); further: nearly all actives have a fitted effect of over 50% in size; further: potency means the concentration at half of the fitted maximal effect; on activity change, negative = cytotoxicity: top concentration of the series differs between compounds
Summary of the method: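 Luminescence generated by NanoLuc from substrate produced by living HEK293 cells served as the viability signal. Each value reflects the reading at its stated time point during continuous 40 h compound exposure at 37 C.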

[8] = qHTS RealTime-Glo MT Cell Viability Assay in HEK293 cells - 8 hour (AID 1224887); further: top concentration of the series differs between compounds; nearly all actives have a fitted effect of over 50% in size
Summary of the method: as §1

[9] = A CellTox Green Cytotoxicity Assay to monitor cytotoxicity in HEK293 cells - 16 hour (AID 1224888); further: nearly all actives have a fitted effect of over 35% in size
Summary of the method: as §2

[10] = qHTS RealTime-Glo MT Cell Viability Assay in HepG2 cells - 0 hour (AID 1224889); further: nearly all actives have a fitted effect of over 50% in size
Summary of the method: as §4

[11] = A CellTox Green Cytotoxicity Assay to monitor cytotoxicity in HepG2 cells - 8 hour (AID 1224890); further: nearly all actives have a fitted effect of over 45% in size
Summary of the method: as §3

[12] = qHTS assay to identify small molecule antagonists of the estrogen receptor alpha (ER-alpha) signaling pathway using the BG1 cell line in the presence of 0.1 nM 17-beta-estradiol - cell viability counter screen (AID 1259241); further: nearly all actives have a fitted effect of over 40% in size
Summary of the method: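 Live-cell protease activity (CellTiter-Fluor fluorescence, 30 min) was read in the same wells after VM7Luc4E2 cells had been exposed to compounds with 0.1 nM 17beta-estradiol for 22 hr at 37C.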

[13] = qHTS assay to identify small molecule antagonists of the androgen receptor (AR) signaling pathway using the MDA cell line in the presence of 0.5 nM R1881 - cell viability counter screen (AID 1259242); further: nearly all actives have a fitted effect of over 45% in size
Summary of the method: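 R1881 at 0.5 nM final stimulated MDA-kb2 cells during 16 hr compound treatment at 37C. Cytotoxicity read: CellTiter-Fluor fluorescence after 30 min.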

[14] = qHTS assay to identify small molecule phospholipidosis (PLD) inducers (AID 1259344; active means well fitted curve in the direction sought with a large enough effect; an effect the other way counts as inactive or inconclusive)
Summary of the method: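 HepG2 cells on collagen I, attached 4 h at 37 C, were co-treated with compound and LipidTOX Red dye for 24 h at 37 C, then fixed with paraformaldehyde plus Hoechst 33342 and imaged by high-content microscopy for phospholipid accumulation.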

[15] = qHTS assay to identify small molecule HDAC inhibitors (AID 1259364);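 further: wild-type HCT-116 cells with endogenous class I/II HDAC activity; top concentration of the series differs between compounds; nearly all actives have a fitted effect of over 45% in size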
Summary of the method: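 Relative class I and II HDAC activity is taken from the luminogenic signal in HCT-116 cells, with compound exposure 2 hr and reagent development 30 min at room temperature.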

[16] = qHTS assay to identify small molecule HDAC inhibitors - cell viability counter screen (AID 1259365)
Summary of the method: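 HCT-116 (wild type), 1,500 cells/well, overnight 37C/5% CO2; compound in DMSO 2hr; CellTiter-Glo 30min RT; luminescence read.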

[17] = qHTS assay to identify small molecule agonists of the sonic hedgehog signaling (Shh) pathway - cell viability counter screen (AID 1259366); further: nearly all actives have a fitted effect of over 50% in size
Summary of the method: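 CellTiter-Fluor fluorescence read-out, 1 hr at 37C, added after 23hr compound exposure. Cells: 3T3 Gli1-Luc, an NIH/3T3 clone with stably integrated Gli1-Luc reporter, plated 4hr before compound.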

[18] = qHTS assay to identify small molecule antagonists of the sonic hedgehog signaling (Shh) pathway - cell viability counter screen (AID 1259367); further: nearly all actives have a fitted effect of over 55% in size; further: potency means the concentration at half of the fitted maximal effect
Summary of the method: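 NIH/3T3-derived Gli1-Luc reporter cells (2,000 per well) rested 4 hr at 37 C, then received DMSO compounds plus conditioned medium. After 23 hr of treatment, CellTiter-Fluor was added for 1 hr at 37C and fluorescence read.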

[19] = molecular target: Estrogen receptor (Homo sapiens) (UniProt P03372); assay: qHTS assay to identify small molecule antagonists of the estrogen receptor alpha (ER-alpha) signaling pathway using the BG1 cell line in the presence of 0.1 nM 17-beta-estradiol (AID 1259244); further: nearly all actives have a fitted effect of over 50% in size
Estrogen receptor (Homo sapiens), sequence (P03372 whole entry, looked up): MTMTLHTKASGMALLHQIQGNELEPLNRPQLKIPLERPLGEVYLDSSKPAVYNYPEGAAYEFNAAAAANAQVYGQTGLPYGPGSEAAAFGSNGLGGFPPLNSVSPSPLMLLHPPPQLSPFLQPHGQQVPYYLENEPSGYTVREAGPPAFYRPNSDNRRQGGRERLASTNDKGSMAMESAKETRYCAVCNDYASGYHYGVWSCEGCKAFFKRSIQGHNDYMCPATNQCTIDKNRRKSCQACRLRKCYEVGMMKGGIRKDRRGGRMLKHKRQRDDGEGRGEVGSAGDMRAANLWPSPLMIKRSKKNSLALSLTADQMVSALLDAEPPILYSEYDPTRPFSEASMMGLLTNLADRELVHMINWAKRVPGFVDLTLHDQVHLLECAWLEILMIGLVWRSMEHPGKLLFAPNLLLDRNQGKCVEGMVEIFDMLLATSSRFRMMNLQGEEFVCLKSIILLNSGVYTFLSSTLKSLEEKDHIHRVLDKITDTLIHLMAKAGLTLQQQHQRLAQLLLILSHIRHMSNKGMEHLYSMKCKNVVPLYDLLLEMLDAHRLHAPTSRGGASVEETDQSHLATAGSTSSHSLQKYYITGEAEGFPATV
Summary of the method: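 VM7Luc4E2; 4xERE-luciferase; 0.1 nM E2 final; 22 h co-incubation, 37C; ONE-Glo luminescence after 30 min at room temperature.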
On the % scale 0 is the no-effect control and ±100 the full control effect.

C=CCN1CC[C@]23c4c5ccc(O)c4O[C@H]2C(=O)CC[C@@]3(O)[C@H]1C5
inactive: Potency [1] | Potency [2] | Potency [3] | Potency [4] | Potency [5] | Potency [6] | Potency [7] | Potency [8] | Potency [9] | Potency [10] | Potency [11] | Potency [12] | Potency [13] | outcome [14] | Potency [15] | Potency [16] | Potency [17] | Potency [18]

O=C(NCc1cccnc1)Nc1ccc([N+](=O)[O-])cc1
inactive: Potency [1] | Potency [2] | Potency [3] | Potency [4] | Potency [5] | Potency [6] | Potency [8] | Potency [9] | Potency [10] | Potency [11] | Potency [13] | Potency [19] | Potency [15] | Potency [16] | Potency [17] | Potency [18]
active: Potency [7] 49 µM

CC(C)N(CCC(C(N)=O)(c1ccccc1)c1ccccn1)C(C)C (configuration not stated)
inactive: Potency [1] | Potency [2] | Potency [3] | Potency [4] | Potency [5] | Potency [6] | Potency [7] | Potency [8] | Potency [9] | Potency [10] | Potency [11] | Potency [12] | Potency [13] | outcome [14] | Potency [15] | Potency [16] | Potency [17] | Potency [18]

CCOP(O)OCC
inactive: Potency [1] | Potency [2] | Potency [3] | Potency [4] | Potency [5] | Potency [6] | Potency [7] | Potency [8] | Potency [9] | Potency [10] | Potency [11] | Potency [12] | Potency [13] | Potency [15] | Potency [16] | Potency [17] | Potency [18]

CCOP(=O)(OCC)SCCSCC
inactive: Potency [1] | Potency [2] | Potency [3] | Potency [4] | Potency [5] | Potency [6] | Potency [7] | Potency [8] | Potency [9] | Potency [10] | Potency [11] | Potency [12] | Potency [13] | Potency [19] | Potency [15] | Potency [16] | Potency [17] | Potency [18]

CCOP(=S)(Oc1ccc([N+](=O)[O-])cc1)c1ccccc1 (configuration not stated)
inactive: Potency [1] | Potency [2] | Potency [3] | Potency [4] | Potency [5] | Potency [6] | Potency [7] | Potency [8] | Potency [9] | Potency [10] | Potency [11] | Potency [12] | Potency [13] | Potency [19] | Potency [16] | Potency [17] | Potency [18]

CCCCN=C=O
inactive: Potency [1] | Potency [2] | Potency [3] | Potency [4] | Potency [5] | Potency [6] | Potency [7] | Potency [8] | Potency [9] | Potency [10] | Potency [11] | Potency [12] | Potency [13] | Potency [15] | Potency [16] | Potency [17] | Potency [18]

c1ccc(CN2CCNCC2)cc1
inactive: Potency [1] | Potency [2] | Potency [3] | Potency [4] | Potency [5] | Potency [6] | Potency [7] | Potency [8] | Potency [9] | Potency [10] | Potency [11] | Potency [12] | Potency [13] | outcome [14] | Potency [15] | Potency [16] | Potency [17] | Potency [18]

ClCCCCBr
inactive: Potency [1] | Potency [2] | Potency [3] | Potency [4] | Potency [5] | Potency [6] | Potency [7] | Potency [8] | Potency [9] | Potency [10] | Potency [11] | Potency [12] | Potency [13] | Potency [15] | Potency [16] | Potency [18]

Nc1nc(=S)[nH][nH]1
inactive: Potency [1] | Potency [2] | Potency [3] | Potency [4] | Potency [5] | Potency [6] | Potency [7] | Potency [8] | Potency [9] | Potency [10] | Potency [11] | Potency [12] | Potency [13] | Potency [19] | Potency [16] | Potency [17] | Potency [18]

O=C(O)COc1ccc(Cl)cc1
inactive: Potency [1] | Potency [2] | Potency [3] | Potency [4] | Potency [5] | Potency [6] | Potency [7] | Potency [8] | Potency [9] | Potency [10] | Potency [11] | Potency [12] | Potency [13] | Potency [19] | Potency [16] | Potency [17] | Potency [18]

C#CCOC(C(=O)OCCN(C)C)(c1ccccc1)c1ccccc1
inactive: Potency [1] | Potency [2] | Potency [3] | Potency [4] | Potency [5] | Potency [6] | Potency [7] | Potency [8] | Potency [9] | Potency [10] | Potency [11] | Potency [13] | outcome [14] | Potency [15] | Potency [16] | Potency [17] | Potency [18]

CC(C)(CCl)C(=O)Cl
inactive: Potency [1] | Potency [2] | Potency [3] | Potency [4] | Potency [5] | Potency [6] | Potency [7] | Potency [8] | Potency [10] | Potency [11] | Potency [12] | Potency [13] | Potency [15] | Potency [16] | Potency [17]
active: Potency [18] 12.2 µM

NCC(CC(=O)O)c1ccc(Cl)cc1 (configuration not stated)
inactive: activity change, negative = cytotoxicity [1] -1.28% [at 0.29 µM] | cytotoxicity increase [2] -17.2% [at 0.29 µM] | cytotoxicity [3] 0.813% [at 0.29 µM] | cytotoxicity increase [4] -7.65% [at 0.29 µM] | cytotoxicity increase [5] -12.5% [at 0.29 µM] | activity change, negative = cytotoxic [6] -0.45% [at 0.29 µM] | activity change, negative = cytotoxicity [7] 4.3% [at 0.29 µM] | activity change, negative = cytotoxicity [8] 1.53% [at 0.29 µM] | activity change [9] -9.31% [at 0.29 µM, active compounds read high] | activity change, negative = cytotoxicity [10] -4.46% [at 0.29 µM] | cytotoxicity increase [11] -2.04% [at 0.29 µM] | viability change, negative = cytotoxic [13] 0.181% [at 0.349 µM] | outcome [14] | activity change, negative = inhibition [15] 13.2% [at 0.349 µM] | activity change, negative = cytotoxicity [16] -1.28% [at 0.349 µM] | viability change, negative = cytotoxic [17] 4.25% [at 0.349 µM] | viability change, negative = cytotoxic [18] 1.24% [at 0.349 µM]

CC(Cl)C(C)Cl (configuration not stated)
inactive: Potency [1] | Potency [2] | Potency [3] | Potency [4] | Potency [5] | Potency [6] | Potency [7] | Potency [8] | Potency [10] | Potency [11] | Potency [12] | Potency [13] | Potency [19] | Potency [15] | Potency [16] | Potency [17] | Potency [18]
